Experimental data as given in PubChem BioAssay (EPA / NIEHS).
Where “and” joins values, the source holds several entries; their conditions need not be identical. Equal values may be shown once. Records with an inconclusive call do not appear. Some compounds were tested as several samples or in several runs, with calls that do not always agree. Calls of active or inactive are those of the source. The calls were made as follows, unless noted: active = hit-call score of the fitted dose curve at least 0.9, where 1 is the maximum; inactive = score below 0.9.

Assays:
[1] = BSK_4H_Eotaxin3: BioMAP Diversity Plus: 4H Assay for Eotaxin 3 Biomarker Activity (AID 2283000); conditions: primary human endothelial cells (HUVEC); actives raise or lower the signal
Procedure, shortened: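 HUVEC, 24 h post-dose, ELISA for Eotaxin-3/CCL26. Gain or loss of signal fitted bidirectionally vs DMSO baseline.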

[2] = biological target: human Peroxisome Proliferator-activated Receptor delta (PPARd), PPARD (gene 5467) (UniProt Q03181); assay: ATG_PPARd_TRANS: Attagene TRANS-FACTORIAL HepG2 Assay for human Peroxisome Proliferator-activated Receptor delta (PPARd) (AID 2283002; active = hit-call score of the fitted dose curve at least 0.9, where 1 is the maximum)
Procedure, shortened: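 HepG2 cells transiently transfected with multiplexed GAL4-UAS reporter units and exogenous chimeric NR-Gal4 proteins; 24 h compound exposure. Reporter mRNA measured by RT-PCR, 6-FAM labelling, HpaI digestion and capillary electrophoresis; gain of signal versus DMSO.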

[3] = read-out: Intercellular Adhesion Molecule 1 (ICAM1), ICAM1 (gene 3383); assay: BSK_3C_ICAM1: BioMAP Diversity Plus: 3C Assay for Intercellular Adhesion Molecule 1 (ICAM1) Biomarker Activity (AID 2283003); conditions: primary human endothelial cells (HUVEC); actives raise or lower the signal
Procedure, shortened: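 Chemicals are dosed onto primary human umbilical vein endothelium (3C system). After 24 h, ICAM-1 is measured by ELISA, and responses are fitted bidirectionally relative to DMSO.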

[4] = biological target: human Retinoic Acid Receptor beta (RARb), RARB (gene 5915) (UniProt P10826); assay: ATG_RARb_TRANS: Attagene TRANS-FACTORIAL HepG2 Assay for human Retinoic Acid Receptor beta (AID 2283004; active = hit-call score of the fitted dose curve at least 0.9, where 1 is the maximum)
Procedure, shortened: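 HepG2 cells transiently transfected with multiplexed GAL4-UAS reporter units expressing chimeric NR–Gal4 fusions; 24 h compound exposure. Reporter mRNA quantified by RT-PCR, 6-FAM labelling, HpaI digestion and capillary electrophoresis; gain-of-signal fitted against DMSO baseline.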

[5] = biological target: Retinoic acid receptor alpha (Homo sapiens) (UniProt P10276); assay: ATG_RARa_TRANS: Attagene TRANS-FACTORIAL HepG2 Assay for human Retinoic Acid Receptor alpha (RARa) (AID 2283005; active = hit-call score of the fitted dose curve at least 0.9, where 1 is the maximum)
Procedure, shortened: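 HepG2 cells transiently transfected with multiple reporter units expressing chimeric RARα-GAL4 fusion, with GAL4-UAS-driven reporters. After 24 h compound exposure, reporter mRNA induction quantified by RT-PCR and capillary electrophoresis with fluorescent labeling; gain-of-signal fitted relative to DMSO control.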

[6] = BSK_3C_Proliferation: Cell Proliferation Assessment in the BioMAP Diversity Plus: 3C Assay (AID 2283006); conditions: primary human endothelial cells (HUVEC);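 as to AC50: potency may reflect either rise or fall in cell number versus DMSO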
Procedure, shortened: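 Cells (human umbilical vein endothelial, sub-confluent) receive test chemical; after 48 h they are fixed in 10% trichloroacetic acid, stained with 0.1% SRB and read at 560 nm. Activity is referenced to DMSO, fitting increases and decreases.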

[7] = biological target: Peroxisome proliferator-activated receptor gamma (Homo sapiens) (UniProt P37231); assay: ATG_PPARg_TRANS: Attagene TRANS-FACTORIAL HepG2 Assay for human Peroxisome Proliferator-activated Receptor-gamma (PPARg) (AID 2283007; active = hit-call score of the fitted dose curve at least 0.9, where 1 is the maximum)
Procedure, shortened: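 HepG2 cells transiently transfected with multiplexed GAL4-UAS reporter units and exogenous chimeric NR-Gal4 proteins; reporter mRNA quantified after 24 h compound exposure by RT-PCR, fluorescent labelling, HpaI digestion and capillary electrophoresis; gain-of-signal fitted versus DMSO baseline.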

[8] = biological target: Nuclear receptor subfamily 1 group I member 2 (Homo sapiens) (UniProt O75469); assay: ATG_PXR_TRANS: Attagene TRANS-FACTORIAL HepG2 Assay for human Pregnane X Receptor (PXR) (AID 2283008; active = hit-call score of the fitted dose curve at least 0.9, where 1 is the maximum)
Procedure, shortened: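 Transactivation by exogenous PXR–GAL4 fusion measured as reporter transcript induction after 24 h compound treatment of transfected human HepG2 cells. Read-out via RT-PCR and capillary electrophoresis of labelled fragments, fitted upward relative to DMSO.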

[9] = biological target: human Retinoic Acid Receptor gamma (RARg), RARG (gene 5916) (UniProt P13631); assay: ATG_RARg_TRANS: Attagene TRANS-FACTORIAL HepG2 Assay for human Retinoic Acid Receptor gamma (RARg) (AID 2283009; active = hit-call score of the fitted dose curve at least 0.9, where 1 is the maximum)
Procedure, shortened: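 TRANS format measured activity of exogenous NR-GAL4 fusion (RARg) in transfected HepG2 liver cells after 24 h dosing. Induced reporter RNA was detected by RT-PCR/capillary electrophoresis fluorescence, analysed in the positive direction against DMSO.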

[10] = biological target: human RAR-related Orphan Receptor beta (RORb), RORB (gene 6096) (UniProt Q92753); assay: ATG_RORb_TRANS: Attagene TRANS-FACTORIAL HepG2 Assay for human RAR-related Orphan Receptor beta (RORb) (AID 2283010; active = hit-call score of the fitted dose curve at least 0.9, where 1 is the maximum)
Procedure, shortened: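 Transfect HepG2 with multiple GAL4-UAS reporter transcription units; dose chemicals for 24 h; isolate RNA, reverse-transcribe and PCR-amplify reporter sequences; label, digest and resolve fragments by capillary electrophoresis; fit increases relative to DMSO.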

[11] = biological target: human RAR-related Orphan Receptor gamma (RORg), RORC (gene 6097) (UniProt P51449); assay: ATG_RORg_TRANS: Attagene TRANS-FACTORIAL HepG2 Assay for human RAR-related Orphan Receptor gamma (RORg) (AID 2283011; active = hit-call score of the fitted dose curve at least 0.9, where 1 is the maximum)
Procedure, shortened: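 Readout: reporter transcript induction (RT-PCR, fluorescent primer extension, capillary electrophoresis) after 24 h compound exposure of transiently transfected HepG2 cells carrying a RORg-Gal4 chimera and GAL4-UAS reporters; DMSO served as baseline, with increasing signal fitted.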

[12] = biological target: Retinoic acid receptor RXR-alpha (Homo sapiens) (UniProt P19793); assay: ATG_RXRa_TRANS: Attagene TRANS-FACTORIAL HepG2 Assay for human Retinoid X Receptor alpha (RXRa) (AID 2283012; active = hit-call score of the fitted dose curve at least 0.9, where 1 is the maximum)
Procedure, shortened: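 Measures exogenous chimeric NR-GAL4 activity in transfected HepG2 liver cells after 24 h of dosing. Induced reporter mRNA was detected by RT-PCR with capillary electrophoresis, and gain of signal was analysed against DMSO.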

[13] = biological target: human Retinoid X Receptor beta (RXRb), RXRB (gene 6257) (UniProt P28702); assay: ATG_RXRb_TRANS: Attagene TRANS-FACTORIAL HepG2 Assay for human Retinoid X Receptor beta (RXRb) (AID 2283013; active = hit-call score of the fitted dose curve at least 0.9, where 1 is the maximum)
Procedure, shortened: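 Chimeric receptor-Gal4 activity was assessed in transiently transfected human HepG2 cells after 24 h exposure. Transcripts from GAL4-UAS reporters were quantified by fluorescent RT-PCR and capillary electrophoresis, with DMSO as negative control and baseline.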

[14] = read-out: E-selectin (Homo sapiens) (UniProt P16581); assay: BSK_3C_Eselectin: BioMAP Diversity Plus: 3C Assay for Eselectin Biomarker Activity (AID 2283015); conditions: primary human endothelial cells (HUVEC); actives raise or lower the signal
Procedure, shortened: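 Primary human umbilical vein endothelial cells (3C system) were dosed with chemical and cell-surface E-selectin measured by ELISA 24 h later. Bidirectional curve fitting used DMSO as negative control and baseline.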

[15] = read-out: Interleukin-1 alpha (IL1a), IL1A (gene 3552); assay: BSK_BE3C_IL1a: BioMAP Diversity Plus: BE3C Assay for Interleukin-1 alpha (IL1a) Biomarker Activity (AID 2283016); conditions: primary human bronchial epithelial cells; actives raise or lower the signal
Procedure, shortened: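 Signal from IL-1a ELISA, taken 24 h after chemical dosing of human bronchial epithelial cells, is compared with DMSO as baseline using bidirectional curve fitting.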

[16] = read-out: Monocyte Chemoattractant Protein-1 (MCP1), CCL2 (gene 6347); assay: BSK_3C_MCP1: BioMAP Diversity Plus: 3C Assay for Monocyte Chemoattractant Protein-1 (MCP1) Biomarker Activity (AID 2283017); conditions: primary human endothelial cells (HUVEC); actives raise or lower the signal
Procedure, shortened: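 Primary human umbilical vein endothelial cells (3C system) were exposed to test chemical for 24 h, after which MCP-1 was quantified by ELISA. Activity was fitted bidirectionally against DMSO as negative control and baseline.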

[17] = read-out: Monocyte Chemoattractant Protein-1 (MCP1), CCL2 (gene 6347); assay: BSK_4H_MCP1: BioMAP Diversity Plus: 4H Assay for Monocyte Chemoattractant Protein-1 (MCP1) Biomarker Activity (AID 2283018); conditions: primary human endothelial cells (HUVEC); actives raise or lower the signal
Procedure, shortened: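 Endothelial cells from umbilical vein were treated with test chemical, then after 24 h MCP-1 levels were quantified by ELISA; endpoint values came from bidirectional fitting with DMSO as baseline of activity.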

[18] = read-out: Human Leukocyte Antigen - DR isotype (HLADR), HLA-DRA (gene 3122); assay: BSK_3C_HLADR: BioMAP Diversity Plus: 3C Assay for Human Leukocyte Antigen - DR isotype (HLADR) Biomarker Activity (AID 2283019); conditions: primary human endothelial cells (HUVEC); actives raise or lower the signal
Procedure, shortened: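 Primary human umbilical vein endothelial cells (3C system) were dosed with compound and cell-surface HLA-DR was quantified by ELISA at 24 h. Activity was fitted bidirectionally against DMSO as negative control and baseline.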

[19] = biological target: human Thyroid Receptor alpha (THRa1), THRA (gene 7067) (UniProt P10827); assay: ATG_THRa1_TRANS: Attagene TRANS-FACTORIAL HepG2 Assay for human Thyroid Receptor alpha (THRa1) (AID 2283014; active = hit-call score of the fitted dose curve at least 0.9, where 1 is the maximum)
Procedure, shortened: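 HepG2 cells transiently transfected with multiplexed GAL4-UAS reporter units for exogenous chimeric THRa1-Gal4; reporter mRNA measured 24 h after dosing by RT-PCR, 6-FAM labelling, HpaI digestion and capillary electrophoresis. Gain-of-signal fitted versus DMSO baseline.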

[20] = biological target: human Peroxisome Proliferator-activated Receptor alpha (PPARa), PPARA (gene 5465) (UniProt Q07869); assay: ATG_PPARa_TRANS: Attagene TRANS-FACTORIAL HepG2 Assay for human Peroxisome Proliferator-activated Receptor alpha (PPARa) (AID 2283001; active = hit-call score of the fitted dose curve at least 0.9, where 1 is the maximum)
Procedure, shortened: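 Cells (HepG2) are transfected with multiple reporter transcription units, exposed to chemical for 24 h, then total RNA is reverse-transcribed and amplified. Labelled products are quantified by capillary electrophoresis; induction is referenced to DMSO.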

Measured: AC50

E-selectin (Homo sapiens), sequence (P16581 whole entry, looked up): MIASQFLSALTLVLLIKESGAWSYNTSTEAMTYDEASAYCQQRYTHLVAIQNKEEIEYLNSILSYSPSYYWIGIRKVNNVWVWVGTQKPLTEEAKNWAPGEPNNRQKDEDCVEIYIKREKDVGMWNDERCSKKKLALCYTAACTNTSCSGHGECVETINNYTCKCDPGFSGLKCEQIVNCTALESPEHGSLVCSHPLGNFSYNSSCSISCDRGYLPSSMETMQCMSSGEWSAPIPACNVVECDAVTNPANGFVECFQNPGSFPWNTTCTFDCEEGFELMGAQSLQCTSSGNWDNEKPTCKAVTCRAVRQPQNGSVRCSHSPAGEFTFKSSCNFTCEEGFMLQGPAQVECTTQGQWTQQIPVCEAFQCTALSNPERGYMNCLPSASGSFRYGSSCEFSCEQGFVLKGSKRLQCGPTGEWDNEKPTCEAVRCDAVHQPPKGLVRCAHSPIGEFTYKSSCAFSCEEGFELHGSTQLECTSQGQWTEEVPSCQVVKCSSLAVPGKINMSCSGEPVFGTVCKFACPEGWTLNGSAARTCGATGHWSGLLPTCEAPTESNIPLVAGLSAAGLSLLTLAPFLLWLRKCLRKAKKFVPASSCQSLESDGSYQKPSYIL
human Thyroid Receptor alpha (THRa1), THRA (gene 7067), sequence (P10827 whole entry, looked up, the tested form may be a part): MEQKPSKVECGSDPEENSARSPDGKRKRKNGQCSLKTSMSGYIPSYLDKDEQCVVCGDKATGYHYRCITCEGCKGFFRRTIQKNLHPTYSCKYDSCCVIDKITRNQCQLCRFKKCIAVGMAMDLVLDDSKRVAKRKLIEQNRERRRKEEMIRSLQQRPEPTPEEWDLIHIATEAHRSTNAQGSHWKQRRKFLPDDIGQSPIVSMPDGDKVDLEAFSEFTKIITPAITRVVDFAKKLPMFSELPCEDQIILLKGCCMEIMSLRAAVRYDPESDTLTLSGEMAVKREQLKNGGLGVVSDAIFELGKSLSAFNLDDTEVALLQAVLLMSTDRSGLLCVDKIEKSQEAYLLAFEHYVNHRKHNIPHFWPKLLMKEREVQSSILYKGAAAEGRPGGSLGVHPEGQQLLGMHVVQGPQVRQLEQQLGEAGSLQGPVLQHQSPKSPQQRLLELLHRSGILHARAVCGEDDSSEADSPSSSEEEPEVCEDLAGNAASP
human Peroxisome Proliferator-activated Receptor delta (PPARd), PPARD (gene 5467), sequence (Q03181 whole entry, looked up, the tested form may be a part): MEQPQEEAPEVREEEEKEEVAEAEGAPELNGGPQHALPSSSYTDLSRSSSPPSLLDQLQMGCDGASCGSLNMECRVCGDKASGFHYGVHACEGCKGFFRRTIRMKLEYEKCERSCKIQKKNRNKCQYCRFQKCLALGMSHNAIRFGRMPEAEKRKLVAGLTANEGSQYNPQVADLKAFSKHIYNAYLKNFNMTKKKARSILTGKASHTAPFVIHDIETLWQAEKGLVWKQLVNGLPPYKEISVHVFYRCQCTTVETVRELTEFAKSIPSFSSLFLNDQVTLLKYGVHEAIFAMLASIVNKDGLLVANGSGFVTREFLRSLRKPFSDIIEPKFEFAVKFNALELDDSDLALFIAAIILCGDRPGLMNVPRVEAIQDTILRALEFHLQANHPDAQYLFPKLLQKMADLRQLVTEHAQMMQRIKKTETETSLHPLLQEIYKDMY
Nuclear receptor subfamily 1 group I member 2 (Homo sapiens), sequence (O75469 whole entry, looked up, the tested form may be a part): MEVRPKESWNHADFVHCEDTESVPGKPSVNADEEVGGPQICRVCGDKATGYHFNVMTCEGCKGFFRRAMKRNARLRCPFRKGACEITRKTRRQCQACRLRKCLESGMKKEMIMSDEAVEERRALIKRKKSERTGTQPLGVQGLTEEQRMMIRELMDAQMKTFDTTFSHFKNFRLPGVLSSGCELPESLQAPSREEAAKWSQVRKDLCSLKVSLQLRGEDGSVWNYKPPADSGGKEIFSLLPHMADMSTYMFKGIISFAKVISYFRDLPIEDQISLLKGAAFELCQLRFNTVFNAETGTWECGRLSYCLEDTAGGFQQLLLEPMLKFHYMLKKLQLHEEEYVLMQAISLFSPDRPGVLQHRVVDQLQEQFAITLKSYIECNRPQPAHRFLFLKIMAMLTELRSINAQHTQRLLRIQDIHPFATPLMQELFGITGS
human Retinoid X Receptor beta (RXRb), RXRB (gene 6257), sequence (P28702 whole entry, looked up, the tested form may be a part): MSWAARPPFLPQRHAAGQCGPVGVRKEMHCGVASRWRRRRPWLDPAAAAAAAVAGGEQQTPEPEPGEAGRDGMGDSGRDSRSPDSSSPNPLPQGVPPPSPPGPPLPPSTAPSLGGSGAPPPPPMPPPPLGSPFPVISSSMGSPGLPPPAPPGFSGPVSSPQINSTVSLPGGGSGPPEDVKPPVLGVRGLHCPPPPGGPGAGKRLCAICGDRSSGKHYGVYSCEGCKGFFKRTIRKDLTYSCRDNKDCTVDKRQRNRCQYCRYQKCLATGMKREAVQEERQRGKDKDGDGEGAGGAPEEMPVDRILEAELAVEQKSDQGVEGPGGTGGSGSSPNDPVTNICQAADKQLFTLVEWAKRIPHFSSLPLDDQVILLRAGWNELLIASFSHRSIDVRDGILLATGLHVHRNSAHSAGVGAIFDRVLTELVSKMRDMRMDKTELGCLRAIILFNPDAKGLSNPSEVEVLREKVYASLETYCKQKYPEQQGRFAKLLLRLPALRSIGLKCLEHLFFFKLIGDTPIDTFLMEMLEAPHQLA
human Retinoic Acid Receptor gamma (RARg), RARG (gene 5916), sequence (P13631 whole entry, looked up, the tested form may be a part): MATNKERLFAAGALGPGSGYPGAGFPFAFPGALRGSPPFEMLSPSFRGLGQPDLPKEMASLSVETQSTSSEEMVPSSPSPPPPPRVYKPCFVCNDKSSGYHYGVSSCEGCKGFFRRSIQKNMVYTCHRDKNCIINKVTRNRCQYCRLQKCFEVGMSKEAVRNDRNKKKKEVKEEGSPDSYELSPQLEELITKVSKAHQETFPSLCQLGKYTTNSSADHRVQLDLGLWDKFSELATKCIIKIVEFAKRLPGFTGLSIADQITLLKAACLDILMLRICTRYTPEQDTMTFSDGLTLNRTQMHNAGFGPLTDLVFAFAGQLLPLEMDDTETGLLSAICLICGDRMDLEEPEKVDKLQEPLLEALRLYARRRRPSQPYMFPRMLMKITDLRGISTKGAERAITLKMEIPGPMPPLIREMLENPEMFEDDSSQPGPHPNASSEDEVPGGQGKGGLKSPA
Peroxisome proliferator-activated receptor gamma (Homo sapiens), sequence (P37231 whole entry, looked up, the tested form may be a part): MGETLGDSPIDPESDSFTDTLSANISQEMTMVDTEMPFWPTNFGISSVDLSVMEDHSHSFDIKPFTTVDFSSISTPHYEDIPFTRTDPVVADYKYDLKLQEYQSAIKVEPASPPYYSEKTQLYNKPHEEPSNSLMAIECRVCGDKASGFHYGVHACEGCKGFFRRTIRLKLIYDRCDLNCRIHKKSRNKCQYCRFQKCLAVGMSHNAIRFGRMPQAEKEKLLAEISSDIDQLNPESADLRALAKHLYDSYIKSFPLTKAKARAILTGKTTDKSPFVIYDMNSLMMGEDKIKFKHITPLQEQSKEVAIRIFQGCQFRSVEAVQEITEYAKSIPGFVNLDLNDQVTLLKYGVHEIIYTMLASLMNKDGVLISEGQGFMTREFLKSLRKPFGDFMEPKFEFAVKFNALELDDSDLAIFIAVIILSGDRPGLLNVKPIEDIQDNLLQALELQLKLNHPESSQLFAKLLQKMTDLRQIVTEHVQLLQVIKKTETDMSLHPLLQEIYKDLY
Retinoic acid receptor RXR-alpha (Homo sapiens), sequence (P19793 whole entry, looked up, the tested form may be a part): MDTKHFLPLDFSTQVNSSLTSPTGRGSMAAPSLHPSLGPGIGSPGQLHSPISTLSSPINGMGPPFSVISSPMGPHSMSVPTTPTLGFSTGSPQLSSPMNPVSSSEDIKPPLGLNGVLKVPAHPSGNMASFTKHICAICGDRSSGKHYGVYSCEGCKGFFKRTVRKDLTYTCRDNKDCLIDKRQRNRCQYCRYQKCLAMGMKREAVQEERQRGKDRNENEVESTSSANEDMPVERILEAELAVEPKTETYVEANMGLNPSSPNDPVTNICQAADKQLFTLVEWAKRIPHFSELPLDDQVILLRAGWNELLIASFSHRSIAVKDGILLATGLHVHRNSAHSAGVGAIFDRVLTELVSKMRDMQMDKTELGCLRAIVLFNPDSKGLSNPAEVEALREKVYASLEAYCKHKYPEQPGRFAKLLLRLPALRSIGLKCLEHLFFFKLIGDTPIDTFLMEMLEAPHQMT
human RAR-related Orphan Receptor beta (RORb), RORB (gene 6096), sequence (Q92753 whole entry, looked up, the tested form may be a part): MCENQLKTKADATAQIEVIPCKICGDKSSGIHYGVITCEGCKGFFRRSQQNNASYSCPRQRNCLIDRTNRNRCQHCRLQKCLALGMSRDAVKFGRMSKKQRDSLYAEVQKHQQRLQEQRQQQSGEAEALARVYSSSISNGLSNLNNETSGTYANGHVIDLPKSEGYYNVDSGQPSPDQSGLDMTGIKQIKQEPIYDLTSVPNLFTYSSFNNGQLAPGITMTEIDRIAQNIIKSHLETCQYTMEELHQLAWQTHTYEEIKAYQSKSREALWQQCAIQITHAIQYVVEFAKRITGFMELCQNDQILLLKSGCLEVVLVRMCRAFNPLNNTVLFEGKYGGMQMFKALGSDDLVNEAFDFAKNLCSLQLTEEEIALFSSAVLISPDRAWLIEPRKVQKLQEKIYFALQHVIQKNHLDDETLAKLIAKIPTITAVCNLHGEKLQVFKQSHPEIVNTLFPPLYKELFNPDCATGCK
human Retinoic Acid Receptor beta (RARb), RARB (gene 5915), sequence (P10826 whole entry, looked up, the tested form may be a part): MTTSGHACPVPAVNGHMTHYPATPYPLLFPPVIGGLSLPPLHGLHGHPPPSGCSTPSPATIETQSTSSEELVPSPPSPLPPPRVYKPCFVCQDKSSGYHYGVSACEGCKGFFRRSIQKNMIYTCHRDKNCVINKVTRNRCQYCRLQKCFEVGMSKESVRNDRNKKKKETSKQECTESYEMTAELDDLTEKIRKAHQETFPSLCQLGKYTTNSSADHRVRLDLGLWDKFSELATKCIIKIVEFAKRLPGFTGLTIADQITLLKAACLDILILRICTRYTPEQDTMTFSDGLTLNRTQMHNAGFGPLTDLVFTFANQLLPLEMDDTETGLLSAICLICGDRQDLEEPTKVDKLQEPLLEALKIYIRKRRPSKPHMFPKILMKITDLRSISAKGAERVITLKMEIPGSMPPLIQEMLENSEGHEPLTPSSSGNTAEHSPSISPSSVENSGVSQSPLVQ

C#C[C@]1(O)CC[C@H]2[C@@H]3CCc4cc(O)ccc4[C@H]3CC[C@@]21C
active: [6] 4.5 µM | [8] 2.7 µM and 4.39 µM and 6.57 µM | [14] 5.36 µM | [16] 7.15 µM | [18] 6.67 µM
inactive: [1] | [2] | [3] | [4] | [5] | [7] | [8] | [9] | [10] | [11] | [12] | [13] | [15] | [17]

C=CC(=O)OCC(CO)(COC(=O)C=C)COC(=O)C=C
active: [1] 0.41 µM | [3] 0.574 µM | [6] 0.131 µM | [14] 0.269 µM | [15] 0.898 µM | [16] 0.185 µM | [17] 0.333 µM | [18] 0.135 µM
inactive: [2] | [7] | [13] | [19]

CC1(C)[C@H](C=C(Cl)Cl)[C@H]1C(=O)OCc1cccc(Oc2ccccc2)c1
active: [8] 1.99 µM
inactive: [1] | [2] | [3] | [6] | [12] | [13] | [19] | [14] | [15] | [16] | [17] | [18]

c1ccc(Sc2ccccc2)cc1
inactive: [20] | [3] | [7] | [8] | [12] | [19]
active: [1] 30.7 µM | [6] 27.6 µM | [13] 100 µM | [14] 29.9 µM | [15] 33.2 µM | [16] 29.1 µM | [17] 20 µM | [18] 30.3 µM

c1ccc(OCCOc2ccccc2)cc1
inactive: [1] | [2] | [3] | [6] | [8] | [10] | [12] | [14] | [15] | [16] | [17] | [18]

CC1=CC(C)C(C=O)C(C)C1 (centres undefined) (tested in a mixture with another compound)
inactive: [1] | [3] | [6] | [7] | [8] | [10] | [12] | [19] | [14] | [15] | [16] | [17] | [18]

CCCCCCCC1CCCC1=O (centres undefined)
inactive: [20] | [7] | [9] | [10] | [12] | [13] | [17]
active: [1] 31.9 µM | [3] 31.3 µM | [6] 36.8 µM | [8] 34.2 µM | [14] 31.3 µM | [15] 34.1 µM | [16] 31.1 µM | [18] 31.6 µM

C=C(C)C(N)=O
inactive: [1] | [3] | [5] | [6] | [10] | [19] | [14] | [15] | [16] | [17] | [18]
